In ChEMBL document CHEMBL4513216, “Probing the Open Global Health Chemical Diversity Library for Multistage-Active Starting Points for Next-Generation Antimalarials” (ACS Infect Dis, 2020):
Among all 69,000 compounds or so, about 8,600 (12%) showed an effect of 50% or more. Only a selection was taken, and strong results are over-represented in it overall.

system: Plasmodium berghei; test: Screen against P. berghei liver stage (PbLuc), transformed with Luciferase, at 10uM; type: functional, HepG2; details: tested at 10 uM

SMILES	INHIBITION [%]
CN(CCc1ccccc1)c1cnn(CC(=O)N2CCOCC2)c(=O)c1	20.2
O=C(NC1COC2(CCN(CC3CCC3)CC2)C1)c1ccccn1 (stereo not drawn)	-7.59
O=C1N(Cc2cccc(F)c2F)CCCC1(O)CNCc1ccccc1 (stereo not drawn)	40.4
CNc1ccc(CC2CCCN(C(=O)c3cnccn3)C2)nn1 (stereo not drawn)	32.3
c1cc(CN(CCCn2ccnc2)Cc2ccoc2)ccn1	24.7
Cc1cnc(CN2CCN(C(C)c3nc(C4CC4)no3)CC2)cn1 (stereo not drawn)	24.7
CNC(=O)c1ccc(CN(C(=O)c2scnc2C)C2CC2)cc1	6.92
CCc1c(-c2ccccc2)nc2c(c(C)c(C)n2CCN(C)C)c1N	45
CS(=O)(=O)N1CCOCC2(CN(Cc3nccs3)CCO2)C1 (stereo not drawn)	45.2
CC(C)OCCCNC(=O)CN1CCN(c2nccs2)C(C)C1 (stereo not drawn)	-27.5
COCCN(Cc1cccnc1)S(=O)(=O)c1ccc(F)cc1C	26
O=C(CCc1ccco1)NS(=O)(=O)N1CCOc2ccccc21	25.2
O=C(c1ccnnc1)N1C[C@@H]2COC[C@]2(COCC2CC2)C1	46.2
CC(C)CN1C[C@@H]2C[C@H](C(=O)Nc3cccnc3)[C@H](C1)O2	2.27
Cc1ccc(C)c(C(C)NC(=O)N2CCC(n3cncn3)CC2)c1 (stereo not drawn)	-3.2
CCC(CO)N(Cc1ccsc1)Cc1cccc(O)c1 (stereo not drawn)	-60.8
CN(C)C(=O)c1cc(S(=O)(=O)N2CCCC2Cn2ccnc2)cn1C (stereo not drawn)	61.5
COCC(=O)Nc1ccnn1-c1ccc(Cl)cc1	64.3
C[C@@H]1CN(C(=O)c2nc3sccn3c2-c2ncc[nH]2)C[C@H](C)O1	11.3
Cc1cc(C)n(CC(C)Nc2nc(-c3ccncc3)nc3c2CNC3)n1 (stereo not drawn)	49.2
COc1ccc(NC(=O)N(C)Cc2ccco2)cn1	0.705
CN(C)CC1CN(C(=O)CCc2ccccc2)Cc2nccn2C1 (stereo not drawn)	-41.8

SMILES	INHIBITION [%]
Cc1nc(CCCNC(=O)c2c(F)cc(F)cc2F)n[nH]1	33.7
CN(C)C(C(=O)N1Cc2ccccc2C1)c1ccccc1F (stereo not drawn)	50.8
CC(=O)N1CCC(c2nnc3ccc(C(=O)NCC(C)C)cn23)C1 (stereo not drawn)	51.2
CCN1CCCC(O)(c2nc(C)c(CCOc3ccc(F)cc3)s2)CC1 (stereo not drawn)	59.3
COC(=O)N1CCN(c2ncnc3nc(C)cc(C)c23)CC1	20
CO[C@@H]1CCN(Cc2ccc(C)o2)[C@H]1Cc1ccccc1	3.88
CN(C)c1no[n+]([O-])c1-c1ccccc1	-3.19
Cc1cc(CN2C[C@H](OCC3CCOCC3)[C@H]3COC[C@H]32)oc1C	44.4
CN(Cc1ccc(Cl)s1)C(=O)CN(C)C1CCc2ccccc21 (stereo not drawn)	82.5
CN(Cc1ccc([S+](C)[O-])cc1)c1ccc(C(F)(F)F)cn1 (stereo not drawn)	52.2
Cc1csc2c(N3CCC(NCCCc4ccncc4)CC3)ncnc12	43.5
COc1ccc2c(c1)C(=O)NC1(CC2)CCN(Cc2ccccn2)C1 (stereo not drawn)	17.9
CCn1ccnc1CN1CCN(Cc2cccnc2)CC1C (stereo not drawn)	33.5
CCn1ncc2c1C(COCC1CC1)CN(c1ccc(C)nn1)C2 (stereo not drawn)	86.2
COc1ccc(NC(=O)c2ccc[nH]2)c(N2CCN(C(C)=O)CC2)n1	6.8
Cc1n[nH]cc1CNC1CCN(c2ccccc2)CC1	49.9
C[C@@H]1CN(C2CCN(c3ccccc3)CC2)CC[C@@]1(O)C1CCOCC1	-2.61
NC(=O)N1CCC2(CCN(Cc3ccccn3)C2=O)C1 (stereo not drawn)	24.5
CN1CC2(CCN(Cc3ncc[nH]3)CC2)CC1=O	53.7
CC(C)n1[nH]c(=O)c2c1NC(=O)CC2c1cccc2cccnc12 (stereo not drawn)	-62.3
Cc1nc(CN2CCCC(CCc3ccc(F)cc3F)C2)c[nH]1 (stereo not drawn)	33.5
CNc1nc(C2CCCN2C(C)=O)nc2c1CN(C1CCCC1)CC2 (stereo not drawn)	67.9

SMILES	INHIBITION [%]
CC(C)c1nnc(NC(=O)C2CSCN2C(=O)C2CCC2)s1 (stereo not drawn)	61.2
Cc1cnc(C(=O)N2CCc3ncnc(-c4cnn(C)c4)c3CC2)cn1	-3.33
CCN1CCN(C2CCN(Cc3ncc(C(C)(C)C)o3)CC2)C1=O	42
Cc1cc(NC(C)Cc2cccnc2)n2nccc2n1 (stereo not drawn)	23
Cc1nn(C)c2nc(N(Cc3ccncc3)CC3CCCO3)sc12 (stereo not drawn)	-24
CC(C)c1cc2c(s1)NC(c1ccccc1)NC2=O (stereo not drawn)	9.63
O=C1CC[C@@H](C(=O)N2CCc3[nH]nc(COc4cccc(Cl)c4)c3C2)N1	52.6
O=C(NC1CC1)[C@@H]1CCO[C@@H]2CCN(CCc3ccccc3)C[C@@H]21	27.3
CC(C)S(=O)(=O)NC(=O)CC(c1ccccc1)C(F)(F)F (stereo not drawn)	31.3
O=C(CCc1nc2cccnc2[nH]1)Nc1ccc2c(c1)OCC(=O)N2	17.1
O=C(CCc1nc2cc(Br)cnc2[nH]1)NCc1cccnc1	-2.92
O=C1O[C@@H]2CN(c3ncccn3)C[C@@H]2N1CCCc1ccc(F)cc1	83.8
CCN(CC1CCOC1)C(=O)c1ccn(-c2cc(C)ccc2OC)n1 (stereo not drawn)	30.5
COc1c(CNCc2ccc(Cn3ccnc3)cc2)c(C)nn1C	16.8
CCN(CC1CN(Cc2ccn(C(C)C)n2)CCO1)c1cccnn1 (stereo not drawn)	54.3
Cc1noc(-c2ccc(N(C)Cc3cccnc3)nc2)n1	28.7
Cc1cc(=O)n(CC(=O)NCCC(C)C)c(-c2cccc(Cl)c2)n1	48.5
COCC(=O)N1CCCC1c1cc(Nc2nnc(C)s2)nc(C)n1 (stereo not drawn)	18.2
CSCc1cccc(S(=O)(=O)NCCO)c1	0.266
Cc1nnc(N2CCOC(CN(C)C)C2)c(C#N)c1C (stereo not drawn)	49.25
CCn1ncc2c1C(COC)CN(Cc1ccsc1)C2 (stereo not drawn)	62.6
CC(C)N(C(=O)N1CCn2cncc2C1)C(C)C	52.2

SMILES	INHIBITION [%]
CC(=O)N1CCN(C(=O)C2CCN(c3cccnn3)C2)CC1 (stereo not drawn)	-8.12
COc1ccc(CNc2ncnc3c2NC(=O)CN3)cc1	45.8
COc1ncc(-c2ccc(O)cc2)c(OC)n1	27.6
Cn1ccnc1CN1CCO[C@H]2C(CNC(=O)c3ccco3)CC[C@@H]21 (stereo partly drawn)	16.9
COCCN1CCC(c2cncc(-c3ccccc3C)n2)CC1	46
Cc1cccnc1NCCNC(=O)c1cnc(-c2cccs2)nc1O	14.9
Cc1nc(CN2CCCCC2CCc2ccc(O)cc2)co1 (stereo not drawn)	12.6
O=C([C@@H]1C[C@@H]2CCN(C3CCOCC3)C[C@H]2O1)N1CCOCC1	-28
CC(C)c1nc(C2CCCN(C(=O)c3ccc4nncn4c3)C2)no1 (stereo not drawn)	-43.6
CNC(=O)C1CN(Cc2cc(C)on2)CCN(C(C)=O)C1 (stereo not drawn)	-21.6
Cn1ccnc1CN1CCN(CC2CC2)[C@@H]2CS(=O)(=O)C[C@@H]21	56.7
Cc1nc(N2CCC(O)(c3ccccc3)CC2)c2c(C)nn(C)c2n1	28.4
CCc1cnc(C)nc1NC1CC(=O)N(CC2CCCCC2)C1 (stereo not drawn)	-20.8
c1cc(-c2nc3c(c(NCCn4ccnn4)n2)CCNCC3)ccn1	72.1
CCOC1CCN(CCc2nc(-c3cccc(Cl)c3)no2)CC1	46.3
O=C(c1ccc[nH]1)N1CCCC(c2cc(C(F)(F)F)[nH]n2)C1 (stereo not drawn)	54.4
Cc1ccc(CN2CCC[C@@H]3CN(C(=O)c4ccco4)C[C@@H]32)s1	-2.25
O=C(NCC1(O)CCSCC1)c1ccoc1	-2.04
Cc1nc(CN2CCCC(NCc3ccc(C(N)=O)cc3)C2)no1 (stereo not drawn)	11.2
CC(=O)N1CCC2(CN(CC3CCCC3)C2)C1	39.5
CCOc1ccc(CNCc2cccnc2N(C)C)cc1	39.7
Cc1ccccc1-n1c(C)cc(=O)[nH]c1=O	33.4

SMILES	INHIBITION [%]
CCn1ncc2c1C(COC)CN(Cc1ccco1)C2 (stereo not drawn)	39.2
c1coc(CN2CCCn3c(nnc3Cn3cccc3)C2)c1	45.4
CCCn1cc(C(=O)N2CCCC(Cc3nccs3)C2)cn1 (stereo not drawn)	17.4
CN(C)c1ccc2c(c1)CN(C(=O)c1ccnnc1)C2c1cnco1 (stereo not drawn)	-0.554
CCc1ccc(CC)c(NCc2cnc(N3CCOCC3)nc2)c1	-36.4
CN(C)S(=O)(=O)N1CC[C@]2(O)CCN(c3nc4ccccc4s3)C[C@@H]2C1	11.3
Cc1cnn(C2CN(CC(O)Cn3cccn3)C2)c1 (stereo not drawn)	36.6
Cc1ccc(S(N)(=O)=O)cc1C(=O)NC1CCCN(C)C1 (stereo not drawn)	3.46
Cc1ccc(NC(=O)CNC(C)CN2CCOCC2)c(F)c1 (stereo not drawn)	41.5
COCc1ccccc1NC(=O)[C@@H]1CCCN1C(=O)c1ccco1	39.2
CC1(C2CCN(CC(N)=O)CC2)CN(Cc2ccccc2)C(=O)CO1 (stereo not drawn)	0.301
O=C1COC2(CCN(CC3CC3)CC2)CN1c1cncnc1	-33.3
Cc1ccc(NS(=O)(=O)C=c2[nH]c(=O)n3cccc3c2=O)cc1	-53.7
Cc1cc(NCCS(C)(=O)=O)nc2cc3c(cc12)CCC3	41.5
Cc1cc(C(=O)N(C)CCCn2cccn2)nc(N)n1	64.1
OC1CN(Cc2cccc(N3CCOCC3)c2)Cc2ccccc21 (stereo not drawn)	28.7
CCN(CC)c1ccc2ccc(C(=O)NC3CC3)cn12	24.6
CC(Nc1cccc(CN2CCOC2=O)c1)C(=O)Nc1cccc(F)c1 (stereo not drawn)	28.15
CNC(=O)C1CCC2(CCN(c3nncs3)CC2)CO1 (stereo not drawn)	61.9
N[C@@H](Cc1ccccc1)c1nnc(S(=O)(=O)Cc2ccc(Cl)cc2)o1	15.4
